Experiment [1] can be described thus: Her2 expression decrease, cell viability multiplex – SKBR3 breast tumor cells, AlphaScreen, ATP viability, primary screen (AID 461;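 active = Her2 level under about 52% in both replicate screens, with viability over 70% of control, limit read from the data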;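 as to Her2 level: lower value means less Her2 protein in the cells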;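 as to viability: percent of carrier control wells set as 100% viability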). The following applies: SKBR3 Her2 protein level, 18-24 h, measured here: SKBR3 viability, ATP luminescence, at 10 µM. (Alpha assays give light when donor and acceptor beads are brought close together.)
Experiment [2] has as its target Receptor tyrosine-protein kinase erbB-2 (Homo sapiens) (UniProt P04626). Described as above. The note with it: 18-24 h, at 10 µM, stronger effect = lower value.
Experiment [3] can be described thus: reduced viability of SK-BR-3 breast cancer cells – cell-based, 24 h, human, pilot screen (AID 572;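 active = viability at or below 10% of carrier control in both of two separate runs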;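 also: compound exposure lasted between 18 and 24 h rather than exactly 24 h; 100% = carrier-treated control wells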). The note with it: SK-BR-3 viability, CellTiter-Glo luminescence, at 10 µM, stronger effect = lower value. For orientation: Cellular ATP, detected with luciferase, serves as a proxy for viable cell number.
The nature of experiment [4]: HUVEC growth inhibition – cell-based, human, primary screen (AID 575).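 Also: 100% = median of untreated cell wells with 0.1% DMSO on each plate.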 The note with it: HUVEC proliferation, CellTiter-Glo luminescence, 72 h; at 10 µM; stronger effect = lower value.
Experiment [5] in a line: H69AR cell proliferation blockers – human, duplicate replicates, primary screen (AID 580;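 active = viability at or under a set limit in both replicates, limit being median viability minus 3 SD, cut at about 48% in these data, passing the limit was not always enough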;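 also: 100% = mean luminescence of untreated wells and 0% = no signal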). The following applies: H69AR lung tumor cells viability, ATP luminescence, 72 h; at 10 µM; stronger effect = lower value.
Experiment [6] is described as follows: MRP1 drug-resistance reversers in H69AR cells – cell-based, doxorubicin co-treatment, pilot screen (AID 601;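 active = viability loss from added drug above about 55%, and viability with drug at most 40%, in both replicates, limit read from the data, passing the limit was not always enough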). The note with it: CellTiter-Glo, 72 h, at 10 µM; for differential viability (reversal): stronger effect = higher value.
A short description of experiment [7]: yeast transport mutant growth inhibition pilot in 384-well plates, post-Golgi transport modulator project (AID 636; in the data active = inhibition above about 31%). The following applies: absorbance 615 nm, about 18 h, stronger effect = higher value.
A short description of experiment [8]: growth suppression of yeast trafficking mutant, preliminary HTS, modulators of trafficking downstream of Golgi apparatus project, 1536-format plate, OD 615 nm (AID 637; in the data active = inhibition above about 30%). The note with it: yeast transport mutant growth, absorbance 615 nm, 18 h; stronger effect = higher value.
The nature of experiment [9]: S. cerevisiae growth inhibition in permissive medium (OD615), pilot counter-assay for S. cerevisiae lifespan shortening project, permissive growth control (AID 705;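 active = growth inhibition above 25% in both replicates, a cutoff set 3 SD above the mean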). The note with it: OD615, 24 h, at 10 µM, stronger effect = higher value.
Experiment [10] is described as follows: S. cerevisiae growth inhibition in restrictive medium, OD615, pilot screen, restrictive growth control, yeast lifespan reduction project (AID 706;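 active = growth inhibition above a set limit, 3 SD over mean compound inhibition, in both replicates, cut at about 43% in these data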;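 also: modified DeaD lifespan yeast strain shifted to restrictive glucose medium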). The following applies: OD615, 48 h, at 10 µM, stronger effect = higher value.
The nature of experiment [11]: doxorubicin toxicity protection in MRP-1 cells – H69AR cells, CellTiter-Glo, duplicate, MRP-1 activator project, pilot screen (AID 807;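 active = viability increase at or above a cutoff of the median across tested compounds plus 3 SD, cut at about 8.5% in these data, passing the limit was not always enough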;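 also: compound pretreatment 18-22 h then 72 h combined with doxorubicin; 0% = doxorubicin alone and 100% = vehicle without doxorubicin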). The following applies: H69AR viability with doxorubicin, CellTiter-Glo luminescence; at 10 µM; stronger effect = higher value.
The nature of experiment [12]: viability of HCT116 without oncogenic beta-catenin – human colon tumor cells, pilot screen (AID 823;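 active = cell viability at or below a set limit in both duplicate runs, the limit being the all-compound median minus 4 SD, cut at about 23% in these data, passing the limit was not always enough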;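 also: 0% = wells killed by 20 µM Hyamine and 100% = untreated DMSO cell wells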). The following applies: HCT116 beta-catenin knockout viability, CellTiter-Glo, 60 h; at 10 µM; stronger effect = lower value.
Experiment [13] can be described thus: viability of PTEN-null HCT116 cells – cell-based, HCT116 clonal line, CellTiter-Glo, pilot screen (AID 824;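 active = viability at or below 27.92% in each of two runs, the all-compound median minus 4 SD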;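 also: 0% = 20 µM Hyamine control and 100% = vehicle cell control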). The note with it: HCT116 PTEN-deleted viability, 60 h, at 10 µM, stronger effect = lower value.
A short description of experiment [14]: RAM pathway blockade in budding yeast – dse1pr::URA3 reporter, 5-FOA selection, pilot screen (AID 869;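 active = inhibition over a set limit, the all-compound mean plus 3 SD, in both replicate runs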;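 also: 0% = DMSO wells with no growth and 100% = 10 µM 1-NA-PP1 with full growth; RAM network block rescues cells from 5-FOA so hits raise OD615 growth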). The following applies: S. cerevisiae dse1pr::URA3 5-FOA growth, OD615, 2 d; at 10 µM; stronger effect = higher value; strain carries analog-sensitive mutant Cbk1 kinase.
Experiment [15] in a line: RAM signaling pathway blockade in yeast – S. cerevisiae, Pdr1DBD-CYC8 efflux-inhibited sensitized strain, primary screen (AID 1298;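 active = RAM network inhibition above 8.4% in each of two replicates, 3 SD over the compound average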;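 also: 0% = DMSO untreated cells without growth and 100% = 10 µM 1-NA-PP1 full growth; higher means more yeast growth rescued from 5-FOA killing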). The following applies: S. cerevisiae cbk1-as DSE1-URA3 strain, 5-FOA growth OD615, 2 d; at 50 µM; stronger effect = higher value.
Where [16] appears, read: H69AR cells + 2 uM doxorubicin, measured here: viability with 2 uM doxorubicin, stronger effect = lower value.
Where [17] appears, read: H69AR cells, compound alone cytotoxicity.

Each structure is given as a SMILES string. Inconclusive results are not listed. Calls of active or inactive are those of the source.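 The calls were made as follows, unless noted: active = viability at or below 30% in both replicate assays; inconclusive = viability at or below 30% in just one of the two assays; inactive = the rest.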

One may read the viability as a read-out of living cells in per cent, often relative to untreated cells. Usually inhibition stands for the drop in the measured response relative to a control, in per cent.

Receptor tyrosine-protein kinase erbB-2 (Homo sapiens), sequence (P04626 whole entry, looked up): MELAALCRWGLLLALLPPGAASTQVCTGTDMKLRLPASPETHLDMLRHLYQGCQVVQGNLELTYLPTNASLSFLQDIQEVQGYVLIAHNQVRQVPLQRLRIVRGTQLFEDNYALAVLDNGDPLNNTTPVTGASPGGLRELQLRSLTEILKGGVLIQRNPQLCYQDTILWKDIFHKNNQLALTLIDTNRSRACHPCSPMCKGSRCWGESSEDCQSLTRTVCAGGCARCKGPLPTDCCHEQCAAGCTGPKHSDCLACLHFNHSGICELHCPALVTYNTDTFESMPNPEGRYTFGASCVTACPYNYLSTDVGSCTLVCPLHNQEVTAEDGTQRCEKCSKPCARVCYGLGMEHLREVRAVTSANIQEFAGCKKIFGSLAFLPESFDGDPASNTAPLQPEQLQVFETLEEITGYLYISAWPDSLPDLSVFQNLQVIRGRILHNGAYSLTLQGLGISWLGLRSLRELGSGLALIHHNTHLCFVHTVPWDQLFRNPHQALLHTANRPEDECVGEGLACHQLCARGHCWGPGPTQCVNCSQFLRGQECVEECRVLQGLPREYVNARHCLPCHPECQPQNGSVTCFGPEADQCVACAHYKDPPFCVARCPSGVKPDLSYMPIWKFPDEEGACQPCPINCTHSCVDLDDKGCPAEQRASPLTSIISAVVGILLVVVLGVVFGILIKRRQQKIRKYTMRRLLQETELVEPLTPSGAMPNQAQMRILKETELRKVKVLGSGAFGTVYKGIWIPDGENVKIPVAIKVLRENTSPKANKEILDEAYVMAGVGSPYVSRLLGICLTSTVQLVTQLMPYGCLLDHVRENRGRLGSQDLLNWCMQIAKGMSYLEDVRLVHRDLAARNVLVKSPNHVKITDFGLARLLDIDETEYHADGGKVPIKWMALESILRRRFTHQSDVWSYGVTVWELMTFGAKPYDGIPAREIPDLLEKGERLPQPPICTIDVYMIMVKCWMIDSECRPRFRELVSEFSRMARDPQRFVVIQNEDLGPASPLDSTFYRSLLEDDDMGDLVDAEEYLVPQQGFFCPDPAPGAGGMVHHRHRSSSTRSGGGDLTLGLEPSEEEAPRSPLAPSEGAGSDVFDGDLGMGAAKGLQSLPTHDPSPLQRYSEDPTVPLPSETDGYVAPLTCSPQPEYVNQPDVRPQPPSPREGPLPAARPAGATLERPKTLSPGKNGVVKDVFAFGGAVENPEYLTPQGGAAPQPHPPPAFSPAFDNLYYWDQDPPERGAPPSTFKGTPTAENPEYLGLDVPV

Consider `Cc1ccccc1-c1nc(CN2CCC(C(=O)N3CCC(C(N)=O)CC3)CC2)c(C)o1`, for which the viability in experiment [1] is 108%; in experiment [3], 108% (inactive); in experiment [4], 105% (inactive); in [5], 89.5% (inactive); in [6] (setting [16]) it was 84.7%; in experiment [6] (setting [17]), 89.5%. Moreover, the viability in [12] was 92.8% (inactive); in experiment [13], 99.2% (inactive). Moreover, the Her2 level in [2] was 104% (inactive). Moreover, in [6] (H69AR cells + 2 uM doxorubicin), the differential viability (reversal) is 4.8% (inactive). Moreover, the inhibition in experiment [7] was -5.73% (inactive); in experiment [8], 4.67% (inactive); in experiment [14], 1.07% (inactive). In addition, the growth inhibition was -8.16% (inactive) in [9] and 3.29% (inactive) in [10]. Also, the viability increase in experiment [11] was -2.4% (inactive). Besides, in experiment [15], the RAM network inhibition was 2.99% (inactive).
As to `Cc1cccc(-n2ncc3c(NCCCn4ccnc4)ncnc32)c1`, the viability in experiment [1] is 91.5%; in experiment [3] it was 91.5% (inactive); in [4] it was 111% (inactive); in [5] it was 88.6% (inactive); in [6] (setting [16]), 84.9%; in experiment [6] (setting [17]), 88.6%. In addition, the viability in experiment [12] was 92.9% (inactive); in experiment [13], 99.5% (inactive). Moreover, the Her2 level in experiment [2] is 93.5% (inactive). For the same molecule, the differential viability (reversal) in [6] (H69AR cells + 2 uM doxorubicin) is 3.66% (inactive). Besides, the inhibition is 2.13% (inactive) in experiment [7], -3.67% (inactive) in experiment [8] and 1.1% (inactive) in experiment [14]. Besides, the growth inhibition is -2.31% (inactive) in [9] and -0.87% (inactive) in [10]. Moreover, the viability increase in [11] was -0.65% (inactive). Besides, the RAM network inhibition in experiment [15] is -0.32% (inactive).
Turning to `O=C(Cn1cc2c(n1)CCCCC2)N1CCc2ccccc21`, the viability in [1] is 85.5%; in experiment [3] it was 85.5% (inactive); in experiment [4], 67.6% (inactive); in [5] it was 87.8% (inactive); in [6] (setting [16]), 91.8%; in experiment [6] (setting [17]) it was 87.8%. For the same molecule, the viability in experiment [12] was 66.4% (inactive); in [13], 81% (inactive). Also, in experiment [2], the Her2 level is 95.5% (inactive). Moreover, the differential viability (reversal) in experiment [6] (H69AR cells + 2 uM doxorubicin) is -3.99% (inactive). Besides, the inhibition in experiment [7] was -1.33% (inactive); in experiment [8] it was -7.87% (inactive); in [14] it was 2.15% (inactive). Besides, the growth inhibition is -4.03% (inactive) in experiment [9] and -4.38% (inactive) in experiment [10]. For the same molecule, the viability increase in experiment [11] is -2.66% (inactive). Also, the RAM network inhibition in experiment [15] was 1.83% (inactive).
Take `COCCNC(=O)C(C)N(c1ccc(Oc2ccccc2)cc1)S(C)(=O)=O` (stereo not given): the viability in [1] was 112%; in [3], 112% (inactive); in experiment [4], 102% (inactive); in experiment [5] it was 96.5% (inactive); in experiment [6] (setting [16]) it was 89%; in experiment [6] (setting [17]), 96.5%. For the same molecule, the viability in [12] was 90.7% (inactive); in experiment [13] it was 91.6% (inactive). Besides, the Her2 level in experiment [2] was 95.5% (inactive). For the same molecule, the differential viability (reversal) in experiment [6] (H69AR cells + 2 uM doxorubicin) is 7.53% (inactive). In addition, the inhibition in experiment [7] is -0.65% (inactive); in experiment [8], 3.44% (inactive); in experiment [14] it was -0.1% (inactive). Further, the results for the growth inhibition in experiment [9] and in experiment [10] were -4.62% (inactive) and 4.17% (inactive), respectively. Moreover, the viability increase in experiment [11] is -0.82% (inactive). For the same molecule, the RAM network inhibition in [15] was 3.42% (inactive).
Regarding `Cc1nnc(SCCn2c(N3CCC(Cc4ccccc4)CC3)nc3c2c(=O)[nH]c(=O)n3C)s1`, the viability in [1] was 82.5%; in [3] it was 82.5% (inactive); in experiment [4] it was 78.1% (inactive); in experiment [5], 79.4% (inactive); in experiment [6] (setting [16]), 71.1%; in experiment [6] (setting [17]), 79.4%. In addition, the viability in [12] is 78.6% (inactive); in experiment [13] it was 75.7% (inactive). For the same molecule, the Her2 level in experiment [2] was 93.5% (inactive). Further, the differential viability (reversal) in experiment [6] (H69AR cells + 2 uM doxorubicin) was 8.24% (inactive). The values for the inhibition in experiment [7], in experiment [8] and in [14] were -5.21% (inactive), -5.56% (inactive) and 3.93% (inactive), respectively. Further, the growth inhibition in [9] was -2.44% (inactive); in [10], 5.62% (inactive). The viability increase in experiment [11] is -4.95% (inactive). Moreover, the RAM network inhibition in experiment [15] was 5.98% (inactive).

The values are drawn from PubChem BioAssay.
